From PubChem BioAssay AID602364 (National Center for Advancing Translational Sciences (NCATS), 2012)
Inconclusive results are not listed. Values without a mark were called inactive. Active and inactive are the calls of the source. Calls follow the shape of the dose curve; as a rule, active = well fitted inhibition curve with a large enough effect; inconclusive = small, poorly fitted or top-dose-only effect; inactive = flat fitted curve, though single readings scatter.

Target: Luciferin 4-monooxygenase (Photinus pyralis) (UniProt P08659)
Assay: FLuc inhibitory activity for the follow-up compounds in a biochemical assay with 1mM ATP
Settings: purified P. pyralis luciferase, luminescence; series mostly up to 57.5 µM; activity change, negative = inhibition: at the top concentration
Text: NCGC Assay Overview: Firefly (Photinus pyralis) luciferase is one of the most commonly used transcriptional reporters. It is considered one of the more dynamically responsive reporters - that is, responsive to changes in reporter transcription - as it requires no post-translational modifications and is enzymatically active directly after protein synthesis (Wood, 1998). With no endogenous expression in mammalian cells and without the requirement of external excitation, it offers very little background signal, thus generally providing excellent signal to background for most assays. Previous profiling work to determine the prevalence of compounds that affect FLuc enzymatic activity (PubChem AID 411) identified that ~3% of the MLSMR library (then at ~72K) inhibited FLuc. […] Of the compounds identified in this profile that inhibited FLuc, 151 compounds were selected for further analysis, in an effort to better understand their mode of inhibiting FLuc. The assay described here was to determine the activity of the compounds in a FLuc assay that contained a KM concentration of D-luciferin and a high concentration (1mM) of ATP.
NCGC Assay Protocol Summary: Reagents: 50mM Tris acetate, pH 7.5; 10mM Mg acetate; 10uM D-luciferin (Sigma #L9504); 1mM ATP; 0.01% Tween-20; 0.05% BSA; 10nM P. pyralis luciferase (Sigma #L9506) Control compounds used were two known firefly luciferase inhibitors (3-(5-(3-chlorophenyl)-1,2,4-oxadiazol-3-yl)benzoic acid and 5-(2-fluorophenyl)-3-phenyl-1,2,4-oxadiazole), and DMSO. Three microliters containing firefly luciferase substrates in buffer (final concentrations: 50mM Tris acetate, pH 7.5, 10mM Mg acetate, 0.01% Tween-20, 0.05% BSA, 10uM D-luciferin, 1mM ATP) are dispensed into each well of a Greiner white, solid-bottom 1536-well format plate using a flying reagent dispenser (FRD). These assay plates were then treated with 23nL of compound or DMSO using a Kalypsys pin tool, which allows for delivery of a 12-point intraplate titration of each compound to the assay plate (quantitative HTS), with a final compound concentrations ranging from approximately ~60uM to 0.3nM. One microliter of firefly luciferase in […] Tris-acetate buffer was then delivered by FRD to each well for a final enzyme concentration of 10nM. Luciferase activity was then measured using a ViewLux CCD imager (PerkinElmer), with an average exposure time of 2-30 seconds (2X binning, medium/high gain).

Chain of Luciferin 4-monooxygenase (Photinus pyralis) (P08659 whole entry, looked up): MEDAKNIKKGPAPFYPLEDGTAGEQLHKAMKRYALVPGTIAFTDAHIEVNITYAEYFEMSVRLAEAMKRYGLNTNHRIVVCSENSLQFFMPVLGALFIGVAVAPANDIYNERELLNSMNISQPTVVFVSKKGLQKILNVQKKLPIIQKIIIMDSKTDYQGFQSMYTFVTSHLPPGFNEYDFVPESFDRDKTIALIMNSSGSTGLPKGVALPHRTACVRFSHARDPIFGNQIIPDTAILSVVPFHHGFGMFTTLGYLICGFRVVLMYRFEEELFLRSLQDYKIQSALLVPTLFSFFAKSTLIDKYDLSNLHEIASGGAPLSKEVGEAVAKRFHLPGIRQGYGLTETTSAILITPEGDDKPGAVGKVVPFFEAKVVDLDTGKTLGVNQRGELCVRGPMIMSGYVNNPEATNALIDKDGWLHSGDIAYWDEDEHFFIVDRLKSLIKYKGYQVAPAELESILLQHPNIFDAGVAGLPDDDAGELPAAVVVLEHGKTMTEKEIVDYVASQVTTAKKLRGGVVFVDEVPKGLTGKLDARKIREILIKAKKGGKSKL

| SMILES | Potency | activity change, negative = inhibition |
| --- | --- | --- |
| CCOc1ccc2nc(NC(=O)c3cccnc3)sc2c1 | 2060 nM (active) |  |
| Cc1ccc2nc(-c3ccc(N)cc3)sc2c1 | 23.1 nM (active) |  |
| COc1ccc(-c2cccc(C(=O)Nc3cccc(C(=O)O)c3)c2)cc1 | 5800 nM (active) |  |
| Nc1ccc(-c2nc3ccc(C(=O)O)cc3s2)cc1 | 65.1 nM (active) |  |
| O=C(Nc1ccccc1C(=O)O)c1cccc(NC(=O)c2ccc(Br)o2)c1 | 32600 nM (active) |  |
| O=C(O)c1cccc(NC(=O)c2cccc(S(=O)(=O)N3CCc4ccccc43)c2)c1 | 18300 nM (active) |  |
| Cc1c(NC(=O)c2cc(-n3cnnc3)ccc2Cl)cccc1-c1nc2ccccc2s1 | 2910 nM (active) |  |
| O=C(O)c1cccc(NC(=O)c2cccc(S(=O)(=O)N3CCc4ccccc4C3)c2)c1 | 18300 nM (active) |  |
| CC(C)C(=O)Nc1cccc(C(=O)Nc2ccccc2C(=O)O)c1 | 11600 nM (active) |  |
| Cc1ccc(S(=O)(=O)N2CCN(C(=O)c3ccccc3-c3nc4ccccc4s3)CC2)c(C)c1 |  | -5.52% |
| CC(C)Oc1ccc(C(=O)Nc2ccc(-c3nc4ccccc4s3)cc2)cc1 |  | -9.43% |
| Nc1ccc2nc(-c3ccc(O)cc3)sc2c1 | 183 nM (active) |  |
| NC(=O)Cc1ccc2sc(-c3ccccc3)nc2c1 | 1160 nM (active) |  |
| COc1ccc2nc(NC(=O)c3ccco3)sc2c1 | 183 nM (active) |  |
| Cc1c(C)c2ccc(OCC(=O)Nc3ccccn3)c(C)c2oc1=O | 8.2 nM (active) |  |
| CC(C)c1ccc(-c2nc3ccccc3s2)cc1 | 41.1 nM (active) |  |
| Nc1ccc(-c2nc3ccc(N)cc3s2)cc1 | 103 nM (active) |  |
| O=C(Nc1ccccc1-c1nc2ccccc2s1)c1ccc(Br)o1 |  | -1.11% |
| c1ccc2sc(-c3ccc4c(c3)OCO4)nc2c1 | 91.9 nM (active) |  |
| CN=c1scc(-c2ccccc2F)n1/N=C/c1ccc[nH]1 | 58 nM (active) |  |

| SMILES | Potency | activity change, negative = inhibition |
| --- | --- | --- |
| COc1ccc(C(=O)Nc2nc3ccc(OC)cc3s2)cc1 | 5800 nM (active) |  |
| CC(C)CC(=O)Nc1cccc(C(=O)Nc2ccccc2C(=O)O)c1 | 18300 nM (active) |  |
| COc1ccc2nc(NC(=O)CCc3nc(-c4ccccc4F)no3)sc2c1 |  | -4.54% |
| Cc1ccccc1C(=O)Nc1cccc(C(=O)Nc2ccccc2C(=O)O)c1 | 32600 nM (active) |  |
| Cc1ccc(C(=O)Nc2ccc(C(=O)O)cc2)cc1S(=O)(=O)NCc1ccccc1 |  | 8.97% |
| O=C(Nc1ccccc1C(=O)O)c1cccc(NC(=O)c2ccco2)c1 | 18300 nM (active) |  |
| CCOc1ccc(C(=O)Nc2cccc(C(=O)O)c2)cc1Cl | 580 nM (active) |  |
| O=C(Nc1ccccc1C(=O)O)c1ccc(NC(=O)C2CCCCC2)cc1 | 32600 nM (active) |  |
| CCOc1ccc(C(=O)Nc2ccccc2C(=O)O)cc1 | 1830 nM (active) |  |
| COc1ccc2nc(NC(=O)Cc3cccs3)sc2c1 | 4110 nM (active) |  |
| Cc1ccc(C(=O)Nc2cccc(C(=O)O)c2)cc1 | 651 nM (active) |  |
| COc1cc(C(=O)Nc2cc(C)c(O)c(-c3nc4ccccc4s3)c2)cc(OC)c1OC |  | 2.73% |
| CCOc1c(Cl)cc(C(=O)Nc2ccccc2C(=O)O)cc1Cl | 18300 nM (active) |  |
| Cc1ccc(S(=O)(=O)N2CCOCC2)cc1C(=O)Nc1ccccc1C(=O)O |  | -3.63% |
| COc1ccc(C(=O)Nc2ccccc2C(=O)N/N=C/c2ccc(O)c(OC)c2)cc1 | 14.6 nM (active) |  |
| Cc1ccc(C(=O)Nc2cccc(C(=O)O)c2)cc1S(=O)(=O)N1CCCCC1 | 291 nM (active) |  |
| Cc1ccc(C(=O)Nc2ccc(C(=O)O)cc2)cc1S(=O)(=O)Nc1ccccc1 |  | 3.68% |
| COc1cccc(OC)c1C(=O)Nc1cccc(C(=O)Nc2cccc(C(=O)O)c2)c1 | 4610 nM (active) |  |
| CCOc1ccc2nc(NC(=O)c3cc([N+](=O)[O-])ccc3N3CCOCC3)sc2c1 |  | 0% |
| Nc1ccc(C(=O)Nc2ccccc2C(=O)O)cc1 | 14600 nM (active) |  |
